Test results from the supplement of paper PMC8728848.
The entries come from a sample that favours the strongest signals as a whole.

Experiments:
Assay in all cases: glycan array binding signal (z-score within array); higher = stronger binding
Details in all cases: glycan notation: IUPAC condensed, linker removed
[1] = target: Fuc(a1-2)Gal(b1-3)GlcNAc(b1-2)Man(a1-3)[Fuc(a1-2)Gal(b1-3)GlcNAc(b1-2)Man(a1-6)]Man(b1-4)GlcNAc(b1-4)GlcNAc
Procedure, shortened: (§1)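 The Consortium for Functional Glycomics database supplied 3228 glycan arrays, of which those lacking an available protein sequence were dropped. The binding signal, a within-array Z-score, was averaged across arrays of the same protein sequence and across linkers. Negative scores can be read as non-binding.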

[2] = target: Fuc(a1-2)Gal(b1-3)[Fuc(a1-4)]GlcNAc(b1-2)Man(a1-3)[Fuc(a1-2)Gal(b1-3)[Fuc(a1-4)]GlcNAc(b1-2)Man(a1-6)]Man(b1-4)GlcNAc(b1-4)GlcNAc
Procedure, shortened: as §1

[3] = target: Fuc(a1-2)[Gal(a1-3)]Gal(b1-4)Glc
Procedure, shortened: as §1

[4] = target: Fuc(a1-2)[Gal(a1-4)]Gal(b1-4)GlcNAc
Procedure, shortened: as §1

[5] = target: Fuc(a1-2)[GalNAc(a1-4)]Gal(b1-4)GlcNAc
Procedure, shortened: as §1

[6] = target: Fuc(a1-3)[Gal(b1-4)]GlcNAc(b1-4)Gal(b1-4)[Fuc(a1-3)]GlcNAc
Procedure, shortened: as §1

[7] = target: Gal(a1-3)[Gal(a1-4)]Gal(b1-4)GlcNAc
Procedure, shortened: as §1

Gal(b1-2)Gal = target: Gal(b1-2)Gal
Procedure, shortened: as §1

[8] = target: Gal(b1-4)GlcNAc(b1-2)Man(a1-3)[Gal(b1-4)GlcNAc(b1-2)Man(a1-6)]Man(b1-4)GlcNAc(b1-4)GlcNAc
Procedure, shortened: as §1

[9] = target: Gal(b1-4)GlcNAc(b1-3)Gal(b1-4)GlcNAc(b1-3)Gal(b1-4)GlcNAc
Procedure, shortened: as §1

[10] = target: Gal(b1-4)GlcNAc(b1-3)[GlcNAc(b1-6)]Gal(b1-4)GlcNAc
Procedure, shortened: as §1

[11] = target: Gal3S(b1-3)[Fuc(a1-4)]GlcNAc
Procedure, shortened: as §1

Gal3S6S(b1-4)GlcNAc6S = target: Gal3S6S(b1-4)GlcNAc6S
Procedure, shortened: as §1

GalNAc(a1-3)GalNAc = target: GalNAc(a1-3)GalNAc
Procedure, shortened: as §1

GalNAc(b1-3)GalNAc = target: GalNAc(b1-3)GalNAc
Procedure, shortened: as §1

Glc(a1-6)Glc(a1-6)Glc = target: Glc(a1-6)Glc(a1-6)Glc
Procedure, shortened: as §1

Glc(b1-6)Glc = target: Glc(b1-6)Glc
Procedure, shortened: as §1

GlcA(b1-6)Gal = target: GlcA(b1-6)Gal
Procedure, shortened: as §1

[12] = target: GlcNAc(a1-4)Gal(b1-4)GlcNAc(b1-3)Gal(b1-4)GlcNAc(b1-3)Gal(b1-4)GlcNAc
Procedure, shortened: as §1

[13] = target: GlcNAc(a1-4)Gal(b1-4)GlcNAc(b1-3)Gal(b1-4)[Fuc(a1-3)]GlcNAc(b1-3)Gal(b1-4)[Fuc(a1-3)]GlcNAc
Procedure, shortened: as §1

[14] = target: GlcNAc(a1-6)Gal(b1-4)GlcNAc
Procedure, shortened: as §1

[15] = target: GlcNAc(b1-4)[GlcNAc(b1-6)]GalNAc
Procedure, shortened: as §1

Man(a1-6)Man = target: Man(a1-6)Man
Procedure, shortened: as §1

[16] = target: Neu5Ac(a2-3)Gal(b1-3)GlcNAc(b1-3)Gal(b1-3)GlcNAc
Procedure, shortened: as §1

[17] = target: Neu5Ac(a2-3)Gal(b1-3)GlcNAc6S
Procedure, shortened: as §1

[18] = target: Neu5Ac(a2-3)Gal(b1-4)[Fuc(a1-3)]GlcNAc(b1-3)Gal(b1-4)GlcNAc
Procedure, shortened: as §1

[19] = target: Neu5Ac(a2-3)Gal(b1-4)[Fuc(a1-3)]GlcNAc(b1-6)[Gal(b1-3)]GalNAc
Procedure, shortened: as §1

[20] = target: Neu5Ac(a2-3)Gal6S(b1-4)[Fuc(a1-3)]GlcNAc
Procedure, shortened: as §1

Neu5Ac(a2-3)GalNAc = target: Neu5Ac(a2-3)GalNAc
Procedure, shortened: as §1

[21] = target: Neu5Ac(a2-6)Gal(b1-4)GlcNAc(b1-3)Gal(b1-4)GlcNAc(b1-3)Gal(b1-4)GlcNAc
Procedure, shortened: as §1

Neu5Ac(a2-8)Neu5Ac = target: Neu5Ac(a2-8)Neu5Ac
Procedure, shortened: as §1

Neu5Ac(b2-6)GalNAc = target: Neu5Ac(b2-6)GalNAc
Procedure, shortened: as §1

B1: MRCL (Homo sapiens), NP_872425.1 (protein)
chain: ATKVHFPFHTCDLRIDGDCFMVSSEADTYYRARMKCQRKGGVLAQIKSQKVQDILAFYLGRLETTNEVTDSDFETRNFWIGLTYKTAKDSFRWATGEHQAFTSFAFGQPDNHGLVWLSAAMGFGNCVELQASAAFNWNNQRCKTRNRYICQFAQEHISRWGPGS
In the case of B1, the “glycan array binding signal (z-score)” value [1] is reported as 3.42, the “glycan array binding signal (z-score)” value [2] is reported as 0.034 and the “glycan array binding signal (z-score)” value [3] is reported as 2.33. For the same binder, the “glycan array binding signal (z-score)” value [4] was -0.456, the “glycan array binding signal (z-score)” value [5] was 3.1 and the “glycan array binding signal (z-score)” value [6] was -0.365. For the same binder, the “glycan array binding signal (z-score)” value [7] was 0.889, the “glycan array binding signal (z-score)” value (Gal(b1-2)Gal) was -0.726 and the “glycan array binding signal (z-score)” value [8] was -0.358. The “glycan array binding signal (z-score)” value [9] was 4.88, the “glycan array binding signal (z-score)” value [10] was 4.12 and the “glycan array binding signal (z-score)” value [11] was -0.239. For the same binder, the “glycan array binding signal (z-score)” value (Gal3S6S(b1-4)GlcNAc6S) was 0.67, the “glycan array binding signal (z-score)” value (GalNAc(a1-3)GalNAc) was -0.581 and the “glycan array binding signal (z-score)” value (GalNAc(b1-3)GalNAc) was -0.074. For the same binder, the “glycan array binding signal (z-score)” value (Glc(a1-6)Glc(a1-6)Glc) was -0.679, the “glycan array binding signal (z-score)” value (Glc(b1-6)Glc) was -0.712 and the “glycan array binding signal (z-score)” value (GlcA(b1-6)Gal) was 0.237. The “glycan array binding signal (z-score)” value [12] was 1.88, the “glycan array binding signal (z-score)” value [13] was 1.11 and the “glycan array binding signal (z-score)” value [14] was 5.62. The “glycan array binding signal (z-score)” value [15] was -0.523, the “glycan array binding signal (z-score)” value (Man(a1-6)Man) was 0.948 and the “glycan array binding signal (z-score)” value [16] was -0.295. For the same binder, the “glycan array binding signal (z-score)” value [17] was -0.562, the “glycan array binding signal (z-score)” value [18] was -0.637 and the “glycan array binding signal (z-score)” value [19] was -0.645. The “glycan array binding signal (z-score)” value [20] was -0.64, the “glycan array binding signal (z-score)” value (Neu5Ac(a2-3)GalNAc) was -0.424 and the “glycan array binding signal (z-score)” value [21] was -0.367. The “glycan array binding signal (z-score)” value (Neu5Ac(a2-8)Neu5Ac) was -0.294 and the “glycan array binding signal (z-score)” value (Neu5Ac(b2-6)GalNAc) was 5.61.
